Measured values as given in PubChem BioAssay (Tox21).
Results filed as inconclusive are left out. Entries that show only a call come without a potency. Values without a mark were called inactive. The source made the active and inactive calls. The call rests on the fitted dose curve; in most records, active means well fitted inhibition curve with a large enough effect in the signal ratio in the repeat runs, with a control signal flat; inconclusive means weak or mixed curves, or effect the other way; inactive means flat fitted curve, though single readings scatter; the % refers to the signal ratio.

The compounds below were run against D(2) dopamine receptor (Homo sapiens) (UniProt P14416) (assay: Dopamine D2 receptor (DRD2) small molecule antagonists, cell-based qHTS assay (AID 1963595)). Conditions: HEK293-DRD2 cAMP HTRF antagonist mode; series mostly up to 92.4 µM.
From the text: National Center for Advancing Translational Sciences [NCATS]
Division of Preclinical Innovation [DPI]
U.S. Environmental Protection Agency [EPA]
National Institutes of Environmental Health Sciences [NIEHS]
National Toxicology Program [NTP]
U.S. Food and Drug Administration [FDA]
DRD2 is the D2 subtype of the dopamine receptor, which is coupled to Gi subtype of G protein-coupled receptor. This G protein-coupled receptor inhibits adenylyl cyclase activity. The DRD2-HEK293 cell line stably expressing D2 dopamine receptor can be used for screening agonists and antagonists of interactions between D2 and its ligands. The Hek293-DRD2 cAMP assay is based on HTRF technology. It measures changes of cAMP accumulation in response to Gi coupled GPCR activation or inhibition.
Tox21 Assay Protocol Summary:
DRD2-Hek293 cells were dispensed at 600 cells/3uL/well in 1536-well white plates using a Multidrop Dispenser. After the assay plates were incubated at a 37 C/5% CO2 incubator for 24 h, 1 uL of Ro20-1724 at final concentration of 0.1 mM was transferred to the assay plate by a Flying Reagent Dispenser. Following Ro20-1724 addition, 23 nL of compound dissolved in DMSO, positive controls or DMSO only was added to the assay plates via Wako pintool station. The assay plates were incubated at room temperature for 10 min. Next, 1 uL of mixture of NKH477 (final concentration at 200 nM) and quinpirole (final concentration at 12 nM) was added into the plates. After the assay plates were incubated at room temperature for an additional 30 min, 2.5 ul/well of cAMP-d2 and 2.5 ul/well of anti-cAMP-cryptate were added respectively into the assay plates using a Flying Reagent Dispenser. The plates were incubated at room temperature for 1 h. The fluorescence intensity in the plates was measured at 340 nm excitation and 665 & 620 nm emission by an Envision plate reader.
Potency means the concentration at half of the fitted maximal effect.

Sequence of D(2) dopamine receptor (Homo sapiens) (P14416 whole entry, looked up): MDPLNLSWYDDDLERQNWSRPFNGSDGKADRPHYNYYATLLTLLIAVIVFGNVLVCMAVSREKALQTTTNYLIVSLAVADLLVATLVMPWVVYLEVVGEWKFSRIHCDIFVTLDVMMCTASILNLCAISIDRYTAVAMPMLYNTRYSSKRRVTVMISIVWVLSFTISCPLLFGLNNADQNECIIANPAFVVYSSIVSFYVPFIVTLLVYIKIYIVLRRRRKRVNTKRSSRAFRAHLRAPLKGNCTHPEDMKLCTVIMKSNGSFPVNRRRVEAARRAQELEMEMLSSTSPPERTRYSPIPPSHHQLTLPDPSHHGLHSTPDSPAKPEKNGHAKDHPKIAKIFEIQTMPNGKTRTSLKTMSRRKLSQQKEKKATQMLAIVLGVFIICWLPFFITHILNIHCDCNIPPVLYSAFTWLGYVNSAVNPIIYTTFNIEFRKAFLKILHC

SMILES | Potency | activity change, negative = inhibition
O=C(Nc1ccc(F)cc1F)c1cccnc1Oc1cccc(C(F)(F)F)c1 | inactive | 
CCc1ccc(C2CCNCC2)cc1 | inactive | 
COP(=S)(OC)Oc1ccc([N+](=O)[O-])cc1Cl | inactive | 
S=C=Nc1cccc2ccccc12 | inactive | 
Oc1cc(Cl)cc(Cl)c1 | inactive | 
C=CCC1(C(C)CC)C(=O)NC(=O)NC1=O (stereo not given) | inactive | 
CCOC(=O)C(Cl)Cc1cc(-n2nc(C)n(C(F)F)c2=O)c(F)cc1Cl (stereo not given) | inactive | 
Nc1ccccc1C(=O)OC/C=C/c1ccccc1 | inactive | 
O=c1[nH]c2ccccc2n1C1CCNCC1 | inactive | 
CCOc1nc(C(Cl)(Cl)Cl)ns1 | inactive | 
ClC1=C(Cl)[C@]2(Cl)[C@@H]3[C@H]4C[C@H]([C@@H]5O[C@H]45)[C@@H]3[C@@]1(Cl)C2(Cl)Cl | inactive | 
NC(=O)c1ccc(N)nc1 | inactive | 
CC(=O)[O-].[Tl+] | inactive | 
ClC=C(Cl)Cl | inactive | 
C=CC(=O)OCC(C)O (stereo not given) | inactive | 
CCOP(=S)(OCC)Oc1ccc(Cl)cc1Cl | inactive | 
Cc1nnc2n1-c1sc(CCC(=O)N3CCOCC3)cc1C(c1ccccc1Cl)=NC2 | inactive | 
CN(C)CCN(C)C | inactive | 
ClC(Cl)C(Cl)(Cl)Cl | inactive | 
Oc1cccc(Cl)c1Cl | inactive | 

SMILES | Potency | activity change, negative = inhibition
CCOP(=O)(OCC)Oc1nc(Cl)c(Cl)cc1Cl | inactive | 
C[C@]12C=CC(=O)C=C1CC[C@@H]1[C@@H]2CC[C@@]2(C)[C@H]1CC[C@]2(C)O | inactive | 
Clc1c(Cl)c(Cl)c(Cl)c(Cl)c1Cl |  | -2.06% [at 8.38 µM]
CCC(C)(C)C(=O)OC1=C(c2ccc(Cl)cc2Cl)C(=O)OC12CCCCC2 | inactive | 
COc1cc(CC#N)cc(OC)c1OC | inactive | 
CSC(=O)c1c(C(F)F)nc(C(F)(F)F)c(C(=O)SC)c1CC(C)C | inactive | 
CCCCCCCCCC(=O)O[C@H]1CC[C@H]2[C@@H]3CCC4=CC(=O)CC[C@@H]4[C@H]3CC[C@]12C | inactive | 
CC(C)[N+](=O)[O-] | inactive | 
CN(C)C(=S)[S-].CN(C)C(=S)[S-].[Cu+2] |  | 2.62% [at 18.9 µM]
CCOP(=S)(OCC)OC(Cl)C(Cl)(Cl)Cl (stereo not given) | inactive | 
CC(C)CC(C)N (stereo not given) | inactive | 
COc1ccc(CN2CCNCC2)c(OC)c1OC | inactive | 
Cc1cccc(C)c1NC1=NCCCS1 | inactive | 
CCOC(=O)c1ncn2c1CN(C)C(=O)c1c(I)cccc1-2 | inactive | 
CC(=O)Nc1ccc2c(c1)Cc1ccccc1-2 | inactive | 
CCCCC(=O)Cl | inactive | 
CCC[CH2][Sn]([CH2]CCC)([CH2]CCC)[CH2]CCC | 38.6 µM (active) | 
CC(C)(C)c1cc(O)ccc1O | inactive | 
CCC(CC)(CNC(=O)CCCO)c1cccc(OC)c1 | inactive | 
CCCN(CCC)c1c([N+](=O)[O-])cc(S(N)(=O)=O)cc1[N+](=O)[O-] | 30.6 µM (active) | 
